Experimental findings from PubChem BioAssay (NCI) are described below.

Some test systems named below: T-47D breast; BT-549 breast; MDA-MB-435 melanoma; SW-620 colon; MCF7 breast; HCT-116 colon; HCC-2998 colon; KM12 colon.
Assay in all cases: NCI-60 one-dose screen, 48 h (100 = growth as untreated, 0 = no growth, -100 = all killed)
Holding throughout (details): 10 µM unless noted

The structures appear in SMILES notation. The panel holds about 83,000 compounds, 20% with a hit somewhere; the sample as a whole holds those more often.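 Each cell line was grown in a 96-well plate and treated with one concentration of compound for 48 hours. Values below 10 were considered active.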 Values without a mark were called inactive. Activity calls are given as the source filed them.

Regarding `Nc1ncnc2c1c(-c1ccc(Oc3ccccc3)cc1)nn2C[C@@H]1SSC[C@@H]1O`, the growth in the experiment on T-47D breast was -30.9% (active); in the experiment on BT-549 breast, 83%; with MDA-MB-435 melanoma it was -90.9% (active); in the experiment on SW-620 colon, 25.4%; in the experiment on MCF7 breast, -4.42% (active); with HCT-116 colon, 7.61% (active). Besides, the growth was 56.5% with HCC-2998 colon and 37.2% in the experiment with KM12 colon.

As for `NC(=N\N=C/c1ccc(O)cc1)/C(N)=N\N=C/c1ccc(O)cc1`, the growth in the experiment with T-47D breast is 49.6%; in the experiment with BT-549 breast, 52.5%; in the experiment on MDA-MB-435 melanoma, 44.7%; with SW-620 colon, 40.8%; with MCF7 breast, 66.4%; with HCT-116 colon it was 62.2%. For the same compound, the growth was 51% in the experiment on HCC-2998 colon and 23.6% with KM12 colon.

`COc1ccncc1S(=O)(=O)NC(=O)Nc1ccc(Cl)c(Cl)c1`: the growth was 78.1% with T-47D breast; 111% in the experiment with BT-549 breast; 100% in the experiment on MDA-MB-435 melanoma; 99.6% with SW-620 colon; 105% in the experiment on MCF7 breast; 91.7% in the experiment with HCT-116 colon. Also, the growth was 101% in the experiment with HCC-2998 colon and 91.9% in the experiment on KM12 colon.

For the compound `FC(F)(F)c1cccc(-c2cn3c(ccc4ccccc43)n2)c1`, the growth was 46.5% with T-47D breast; 91.1% in the experiment with BT-549 breast; 100% in the experiment with MDA-MB-435 melanoma; 89.5% in the experiment with SW-620 colon; 41% in the experiment on MCF7 breast; 88% in the experiment with HCT-116 colon. Moreover, the growth with HCC-2998 colon is 105%; with KM12 colon, 91%.

For `CCN1C(=O)N(CC)C2C1NN=c1s/c(=C\c3cccnc3)c(=O)n12` (stereo not drawn), the growth in the experiment with T-47D breast is 53.4%; with BT-549 breast, 57.3%; in the experiment on MDA-MB-435 melanoma it was -46.6% (active); in the experiment on SW-620 colon, 26.5%; with MCF7 breast, 21.7%; with HCT-116 colon, 15.8%. The results for the growth in the experiment on HCC-2998 colon and in the experiment with KM12 colon were 26.8% and 19.5%, respectively.

Regarding `O=C1/C(=C/c2ccccc2)Oc2ccc(O)c(I)c21`, the growth is 77.5% with T-47D breast; 84.3% with BT-549 breast; 103% in the experiment on MDA-MB-435 melanoma; 95.5% in the experiment on SW-620 colon; 54.8% in the experiment with MCF7 breast; 98.2% in the experiment with HCT-116 colon. The values for the growth in the experiment with HCC-2998 colon and in the experiment with KM12 colon were 114% and 98.8%, respectively.

In the case of `S=c1[nH]nc(-c2cc3ccc2CCc2ccc(cc2)CC3)n1-c1ccccc1`, the growth with T-47D breast was 89.1%; in the experiment on BT-549 breast, 108%; with MDA-MB-435 melanoma, 93.3%; in the experiment with SW-620 colon, 97.5%; with MCF7 breast, 85.3%; in the experiment on HCT-116 colon, 88.1%. Besides, the growth was 113% in the experiment with HCC-2998 colon and 98.2% in the experiment with KM12 colon.

On to `O=C1C2(c3ccccc3)C(c3ccccc3)=C(c3ccccc3)C1(c1ccccc1)C1CC=CC12` (stereo not drawn), for which the growth in the experiment on T-47D breast is 68.3%; with BT-549 breast, 99.4%; with MDA-MB-435 melanoma it was 92.9%; in the experiment on SW-620 colon, 93.8%; in the experiment with MCF7 breast, 82.8%; in the experiment on HCT-116 colon, 76%. Besides, the results for the growth in the experiment on HCC-2998 colon and with KM12 colon were 87.7% and 80%, respectively.

`COc1ccc(-c2c(N)n[nH]c2-c2cc(OC)c3c(c2)OCCO3)cc1`: the growth with T-47D breast is 66.1%; with BT-549 breast, 74.4%; in the experiment on MDA-MB-435 melanoma, -24.1% (active); in the experiment on SW-620 colon, 48%; in the experiment on MCF7 breast it was 57.6%; in the experiment on HCT-116 colon, 57.2%. For the same compound, the growth in the experiment with HCC-2998 colon was 75%; in the experiment on KM12 colon, 40.4%.

As to `O=C(Nc1ccc(NCCN2CCOCC2)nc1)c1ccc([N+](=O)[O-])cc1`, the growth is 107% in the experiment on T-47D breast; 98.6% in the experiment with BT-549 breast; 97.8% in the experiment on MDA-MB-435 melanoma; 104% with SW-620 colon; 89.2% in the experiment with MCF7 breast; 97.2% with HCT-116 colon. Besides, the values for the growth in the experiment on HCC-2998 colon and in the experiment with KM12 colon were 101% and 104%, respectively.

With `COc1ccc(-c2nc(/C=N/Nc3cc(C)nc4ccc(Cl)cc34)c(C)o2)cc1`, the growth in the experiment on T-47D breast is -38% (active); in the experiment with BT-549 breast it was -34.9% (active); in the experiment on MDA-MB-435 melanoma, -97.1% (active); in the experiment with SW-620 colon it was -88.6% (active); in the experiment on MCF7 breast, -80.2% (active); in the experiment with HCT-116 colon, -86% (active). Also, the growth was -48.3% (active) in the experiment on HCC-2998 colon and -87% (active) in the experiment on KM12 colon.

In the case of `COc1ccc(C(=O)N2NC(=O)/C(=C/c3ccccc3F)N=C2c2ccccc2)cc1`, the growth was 97.2% in the experiment on T-47D breast; 106% in the experiment on BT-549 breast; 106% with MDA-MB-435 melanoma; 111% with SW-620 colon; 91.2% with MCF7 breast; 102% in the experiment with HCT-116 colon. Also, the growth in the experiment with HCC-2998 colon is 97.8%; in the experiment on KM12 colon, 106%.

For the compound `O=C(/C=C\c1cccc([N+](=O)[O-])c1)/C=C/c1cccc([N+](=O)[O-])c1`, the growth was 97.9% in the experiment on T-47D breast; 88.9% in the experiment with BT-549 breast; 36.7% with MDA-MB-435 melanoma; 18.9% in the experiment on SW-620 colon; 19% in the experiment with MCF7 breast; -31.2% (active) in the experiment on HCT-116 colon. The growth is 97% in the experiment on HCC-2998 colon and -7.25% (active) in the experiment with KM12 colon.

Regarding `COC(=O)[C@]12CC[C@@H](C)[C@H](C)[C@@H]1C1=CC[C@@H]3[C@@]4(C)C(C=O)=C[C@@](C)(COC(=O)c5ccco5)[C@@H]4[C@H](O)C[C@@]3(C)[C@]1(C)CC2`, the growth in the experiment on T-47D breast was 13.4%; in the experiment on BT-549 breast it was -3.09% (active); in the experiment on MDA-MB-435 melanoma, -57.4% (active); in the experiment on SW-620 colon, -55.7% (active); in the experiment on MCF7 breast, -19.2% (active); in the experiment on HCT-116 colon, -75.8% (active). The growth with HCC-2998 colon is -84.8% (active); with KM12 colon, -56.8% (active).

For `COc1ccc(C(=O)NC(=O)Nc2cc3c(cc2F)/C(=C/c2[nH]c(C)c(CCC(=O)O)c2C)C(=O)N3)c(F)c1`, the growth with T-47D breast was 47.8%; in the experiment on BT-549 breast it was 25.2%; with MDA-MB-435 melanoma, 36.8%; in the experiment with SW-620 colon, 26.6%; in the experiment on MCF7 breast, 41.7%; in the experiment on HCT-116 colon it was 37%. Further, the growth was 50.3% in the experiment on HCC-2998 colon and 11.7% with KM12 colon.

`COc1cc(C2NN=C3c4ccccc4CCC32)cc(OC)c1OC` (stereo not drawn): the growth was 39.3% in the experiment with T-47D breast; 103% in the experiment with BT-549 breast; 96.9% in the experiment with MDA-MB-435 melanoma; 93.9% with SW-620 colon; 42.7% in the experiment on MCF7 breast; 74.8% with HCT-116 colon. For the same compound, the growth with HCC-2998 colon was 110%; with KM12 colon, 80.4%.
